# Compound activity from PubChem.
# Gal4-VP16 FLuc – Gal4-VP16 reporter inhibition counter-screen; Drosophila S2 Gal4-VP16 UAS-luciferase, luminescence, 20 h; Potency, µM (doses to about 53.6 µM), most hits filed as inhibitors; hit rate 3.5% among 310,000; AID 2546;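 also: Gal4-VP16 expression switched on by copper sulfate through the metallothionein promoter; nearly all actives have a fitted effect of over 50% in size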
# IL-1B inflam inh – inhibitors of inflammasome signaling (IL-1 beta secretion); THP-1 LPS/ATP IL-1B secretion, AlphaLISA, 16 h; active compounds read low; activity change, % at 57.5 µM; hit rate 4.7% among 360,000; in the data active = activity change below about -50%; inconclusive = mostly about -30% to -49%
#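 THP-1 cells pretreated 1 hr with compounds (up to 57.5 uM final), then stimulated with LPS (250 ng/mL final) plus ATP (1.25 mM final); secreted IL-1B measured by AlphaLISA after 16 hr, decreased signal indicating inhibition.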
# DT40 TDP1 CPT – growth inhibition of DT40 Tdp1-/-;hTDP1 cells with camptothecin (screen for TDP1 inhibitors); chicken DT40 Tdp1-/-;hTDP1 cells + 20 nM CPT, ATP luminescence, 48 h; Potency, µM (highest dose often 46.2 µM), hits mostly inhibitors; AID 686979; hit rate 12% among 420,000; also: nearly all actives have a fitted effect of over 55% in size
#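 Cell growth measured by CellTiter-Glo luminescence after a minimum 48 h, 37 C compound exposure with 20 nM CPT in Tdp1-knockout DT40 cells stably expressing hTDP1, seeded 400/well; qHTS titration format.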
# ELG1 DNA repair – ELG1-dependent DNA repair inhibition; HEK293T ELG1-luciferase reporter, luminescence, 16 h; DNA damage induced by 5-fluorouridine; Potency, µM (doses to about 46.1 µM), most hits filed as inhibitors; hit rate 2.3% among 330,000; also: nearly all actives have a fitted effect of over 55% in size
#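 Overnight (16 hr) co-exposure of 2,000 cells/well to 5-fluorouridine and compound at 37 °C preceded detection. Luciferase was quantified via ONE-Glo luminescence; loss of signal denotes inhibition.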
# RORgamma inh – inhibitors of mouse ROR gamma transcriptional activity. hit rate 5.4% among 310,000. Drosophila S2 Gal4-RORgamma UAS-luciferase reporter, 20 h. Potency, µM (doses to about 53.6 µM), hits mostly inhibitors. AID 2551; also: nearly all actives have a fitted effect of over 60% in size
# Target sequence (P51450 whole entry, looked up, the tested form may be a part): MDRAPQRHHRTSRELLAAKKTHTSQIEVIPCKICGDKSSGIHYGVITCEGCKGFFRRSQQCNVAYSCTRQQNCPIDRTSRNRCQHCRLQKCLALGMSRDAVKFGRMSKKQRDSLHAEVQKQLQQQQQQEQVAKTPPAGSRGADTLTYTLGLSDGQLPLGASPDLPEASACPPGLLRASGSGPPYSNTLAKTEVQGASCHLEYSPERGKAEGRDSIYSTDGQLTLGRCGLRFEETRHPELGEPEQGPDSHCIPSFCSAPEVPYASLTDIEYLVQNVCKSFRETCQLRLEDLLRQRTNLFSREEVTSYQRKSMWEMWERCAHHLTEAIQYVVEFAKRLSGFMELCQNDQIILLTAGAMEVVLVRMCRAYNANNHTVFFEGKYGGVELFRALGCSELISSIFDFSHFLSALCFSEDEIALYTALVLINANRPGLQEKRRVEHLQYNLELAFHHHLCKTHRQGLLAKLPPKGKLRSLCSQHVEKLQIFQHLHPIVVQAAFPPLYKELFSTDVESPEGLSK
#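 Drosophila S2 cells stably expressing Gal4-DBD/mouse RORγ fusion under metallothionein promoter plus UAS-luciferase; compound 1 h, then 700 uM CuSO4 induction for 20 h at ambient temperature; inhibition read as reduced luminescence.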
# TDP1 cell noCPT – qHTS for Inhibitors of human tyrosyl-DNA phosphodiesterase 1 (TDP1): qHTS in cells in absence of CPT | AID 686978, 2013 | DT40 Tdp1-/- hTDP1 cells, no CPT, ATP luminescence, 48 h | hit rate 15% among 420,000 | Potency, µM (titrated, usually from 46.2 µM), most hits filed as inhibitors; also: nearly all actives have a fitted effect of over 55% in size
#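 Seeded 400 DT40-hTDP1 cells/well (vehicle DMSO, no 20 nM CPT); pinned compounds; ≥48 hr at 37 °C; CellTiter-Glo luminescence as viability measure.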
# Numbers stand for hits; - = inactive; ? = inconclusive; . = no result given; [ ] = dose if it differs, or a comment. Sampled rows, rich in hits. Any-hit rate of the full collection: about 21%. Unless noted, calls follow the shape of the dose curve; as a rule, active = well fitted curve in the direction sought with a large enough effect; inconclusive = small, poorly fitted or top-dose-only effect, or another doubt; inactive = no such curve, though single readings can be large; an effect the other way counts as inactive or inconclusive.
SMILES,Gal4-VP16 FLuc,IL-1B inflam inh,DT40 TDP1 CPT,ELG1 DNA repair,RORgamma inh,TDP1 cell noCPT
CCN(c1ccccc1)S(=O)(=O)c1ccc(Cl)c(NC(=O)CN(C)Cc2cccc(F)c2)c1,.,-,16µM,.,.,18µM
Cc1cccc(S(=O)Cc2ccc(C(=O)NC3CCCCCC3)o2)c1 (stereo unspecified),.,.,12µM,.,.,?
Fc1ccc(Nc2c(-c3c[nH]c4ccccc34)nc3ccccn23)cc1,.,.,16µM,.,.,21µM
CCC1CCCCN1C(=O)CSc1nnc(-c2ccc3c(c2)OCCO3)o1 (stereo unspecified),-,-,-,-,-,-
Cc1cccc(N2CCN(C(=O)CCNS(=O)(=O)c3ccc4c(c3)CCN4C(=O)C3CC3)CC2C)c1 (stereo unspecified),.,.,5.8µM,.,.,8.2µM
O=C(N/N=C/c1c[nH]c2ccccc12)c1ccccc1Cl,-,-,-,?,-,-
Cc1cc(N2CCOCC2)ccc1/C=C1\SC(=O)N(C(C)C)C1=O,-,-,?,?,?,?
CC(C)NC(=O)N1Cc2cc(C(=O)NC3CCCC3)nc(-c3cccc(-c4cccnc4)c3)c2[C@H]1CCO,.,-,?,.,.,?
COc1ccc(C(=O)NC(=S)N2CCN(C)CC2)cc1Br,2.82µM,-,-,-,0.447µM,-
CC(=O)c1ccc(NS(=O)(=O)c2ccc(Br)s2)cc1,.,.,-,.,.,-
Clc1ccc(-c2ccc(SCc3ccccn3)nn2)cc1,?,-,?,?,-,-
CCN(Cc1ccccc1)C(=O)COC(=O)c1cnc(C)cn1,-,-,-,-,-,-
CCN(C[C@H]1N[C@@](Cc2ccccc2)(C(=O)OC)[C@H]2C(=O)N(C)C(=O)[C@@H]12)S(=O)(=O)c1ccc(C(C)(C)C)cc1,.,-,?,?,.,18µM
O=C(Nc1cccc(F)c1)N1CC[C@@]2(CCCN(C(=O)c3cccc(F)c3)C2)C1,-,.,-,.,-,-
Cc1ccc(CNC(=O)C2CCCN(S(=O)(=O)c3cccc4nsnc34)C2)cc1 (stereo unspecified),.,.,-,.,.,-
O=C(CCSc1nc(-c2ccco2)cc(C(F)(F)F)n1)NCc1cccs1,-,-,16.4µM,?,-,?
O=C(C(Cc1ccccc1)N1C(=O)c2ccccc2C1=O)N1c2ccccc2CCc2ccccc21 (stereo unspecified),-,-,11.6µM,-,-,6.51µM
CC1(C(=O)NS(=O)(=O)c2cccs2)CCN1C(=O)Cc1ccc(Cl)cc1Cl (stereo unspecified),.,-,-,.,.,-
O=C(NCCCc1ccccc1)c1cccc(S(=O)(=O)N2CCOCC2)c1,.,-,-,-,.,-
CCS(=O)(=O)N1CCCc2cc(C(=O)Nc3cccc(C(C)=O)c3)ccc21,.,.,?,.,.,26µM
COc1ccc(NS(=O)(=O)c2cc(S(C)(=O)=O)ccc2C)cc1,-,-,-,-,-,-
COc1ccccc1N1CCN(C(=S)Nc2ccc(F)cc2)CC1,?,-,-,?,11.2µM,-
Cc1ccc(Cl)cc1N1CCN(c2cccc[n+]2C)CC1,-,-,?,-,-,25.9µM
COc1ccccc1Nc1nc(-c2cccs2)cs1,-,-,-,?,-,-
Cc1ccc(C(c2sc3nc(-c4ccco4)nn3c2O)N2CCOCC2)cc1 (stereo unspecified),.,.,-,.,.,-
SMILES,Gal4-VP16 FLuc,IL-1B inflam inh,DT40 TDP1 CPT,ELG1 DNA repair,RORgamma inh,TDP1 cell noCPT
COc1ccc(CC2(CO)CCN(Cc3cnn(-c4ccccc4OC)c3)CC2)cc1,-,-,?,-,-,10.3µM
CCN1C(=O)N(c2cccc3ccccc23)C(C)=CC1(C)C,-,-,?,-,-,23µM
CC(=O)Nc1ccc(Nc2nc(-c3sc(C)nc3C)cs2)cc1,-,-50,16µM,?,?,?
CC(C)N(C)C1=CC(=O)C(N(C)C(C)C)=CC1=O,.,-,23µM,.,.,?
CC(/C=N/NC(=O)c1cc(C(C)(C)C)[nH]n1)=C\c1ccccc1,-,-,?,-,-,23µM
CCn1cc(S(=O)(=O)c2cccc(C)c2)c(=O)c2cc(F)c(N3CCN(c4ccccc4)CC3)cc21,.,.,-,.,.,?
COC(=O)c1ccc(C(NC(=O)OCc2ccccc2)/C(=C/[C@@H](C)C(=O)NCCc2c[nH]c3ccccc23)c2cccnc2)cc1 (stereo partly specified),-,.,.,.,-,.
COc1ccccc1-c1csc(Nc2ccc(Oc3ccccc3)cc2)n1,.,-,18.4µM,.,.,?
CCCCN(C(=O)c1ccc(-c2ccc([N+](=O)[O-])cc2)o1)c1c(N)n(CCCC)c(=O)[nH]c1=O,.,-,?,-,.,16µM
O=C(NCc1ccccc1)C(=O)NCC1OCCN1S(=O)(=O)c1ccc2c(c1)OCCO2 (stereo unspecified),-,-,?,-,-,-
C=Cc1ccc(CN2C(=O)N(c3cccc(Cl)c3)S(=O)(=O)c3ccccc32)cc1,.,.,12µM,.,.,?
COc1ccc(NC(=O)N(C)C[C@H]2Oc3c(NC(=O)C4CCCCC4)cccc3C(=O)N([C@H](C)CO)C[C@@H]2C)cc1,.,-,-,-,.,-
CCCN1CCC(=O)N(C(CSc2ccc(OC)cc2)CC(C)C)CC1 (stereo unspecified),-,.,.,.,-,.
Cc1ccc(C(=O)NNC(=O)CSc2nnc(-c3ccncc3)n2-c2ccc(C)cc2)cc1,-,.,.,-,-,.
CCCCn1c(SCC(=O)c2ccccc2)nc2c(sc3ccccc32)c1=O,.,.,-,.,.,-
Cc1cc(C(=O)Nc2ccc(Br)cc2)cs1,?,-,-,?,-,-
O=C(NCCCCc1ccccc1)c1nn(-c2ccccc2)nc1CO,.,.,-,.,.,-
COc1ccc(Cl)cc1NC(=O)CSc1nnc(COc2ccccc2)n1C,-,-,?,-,-,?
CCc1ccc(NC(=O)c2ccc(OC)c([N+](=O)[O-])c2)cc1,-,-,-,-,-,-
Cc1sc(Nc2ccc([N+](=O)[O-])cc2)nc1-c1c(C)n(C)n(-c2ccccc2)c1=O,-,-,?,?,-,23µM
COc1ccc(/C(C)=N/Nc2nc(C)cc(-c3ccccc3)n2)cc1,.,-,4.1µM,.,.,4.6µM
CC(C)OC(=O)c1c(-c2ccc(C(C)C)cc2)csc1NC(=O)C1CCCO1 (stereo unspecified),-,-,?,-,-,14.6µM
CCOC(=O)Cn1cccc1-c1nc(-c2ccc(OC)cc2)c(-c2ccc(OC)cc2)s1,.,.,-,.,.,-
